Screens deposited in PubChem by several laboratories.
In the library only some 3.9% were active in any assay of this set; here they are far more common.
Platelet DG rel = inhibitors of platelet dense granule secretion, primary screen, cell-based, MLPCN, human platelets; inhibition, %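 (compounds screened at 7.5 µM in platelet-rich plasma)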; human platelet-rich plasma, SFLLRN dense granule ATP release, luminescence; 300,000 tested, 0.22% active;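 active = mean replicate score, as percent of positive control, at or above 50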
SKKanGAS inh = S. pyogenes SKKanGAS growth inhibitors in kanamycin, primary screen, streptokinase expression inhibitor project, SKKanGAS strain, BacTiter-Glo luminescence | 300,000 tested, 1.3% active | inhibition, % at 7.5 µM | 6 h;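 active = mean replicate score, as percent of positive control median, at least 50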;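 note: strain carries kanamycin resistance gene driven by streptokinase promoter and grows in 40 µg/ml kanamycin; loss of luminescence reflects streptokinase promoter inhibition or plain growth inhibition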
WT yeast gro inh = growth inhibition of WT strain, primary screen, mitochondrial fusion inhibitor project, WT and mutant strains, chemical genetic | mitochondrial fusion phenotypic screen | inhibition, % at 10 µM | 190,000 tested, 2.1% active; in the data active = inhibition above about 58%; tested in S. cerevisiae
Rtt109 Vps75 = inhibitors of C. albicans Rtt109/Vps75 HAT, primary screen, biochemical, ThioGlo CoA-SH fluorescence, plate reader; Histone acetyltransferase RTT109 (Candida albicans (strain SC5314 / ATCC MYA-2876)), …; purified Rtt109/Vps75, 4 h; inhibition, % at 34.9 µM; 330,000 tested, 0.16% active; AID 540336, 2011;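 active = inhibition of at least 50% in every replicate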
Target sequence (Q5AAJ8 whole entry, looked up): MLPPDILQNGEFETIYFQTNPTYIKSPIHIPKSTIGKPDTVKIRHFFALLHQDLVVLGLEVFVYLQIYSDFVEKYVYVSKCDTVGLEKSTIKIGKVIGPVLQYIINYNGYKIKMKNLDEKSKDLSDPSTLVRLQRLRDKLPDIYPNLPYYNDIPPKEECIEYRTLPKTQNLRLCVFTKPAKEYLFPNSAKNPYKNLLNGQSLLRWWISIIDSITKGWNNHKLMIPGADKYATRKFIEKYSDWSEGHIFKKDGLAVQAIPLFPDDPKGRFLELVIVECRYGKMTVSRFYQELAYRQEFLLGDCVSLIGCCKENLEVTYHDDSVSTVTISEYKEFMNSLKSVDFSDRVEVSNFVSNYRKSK
PHOSPHO1 inh = PubChem AID 1565; 290,000 tested, 1.1% active; recombinant PHOSPHO1, absorbance phosphatase assay; inhibition, % at 13.3 µM; in the data active = inhibition above about 60%
Target sequence (Q8TCT1 whole entry, looked up): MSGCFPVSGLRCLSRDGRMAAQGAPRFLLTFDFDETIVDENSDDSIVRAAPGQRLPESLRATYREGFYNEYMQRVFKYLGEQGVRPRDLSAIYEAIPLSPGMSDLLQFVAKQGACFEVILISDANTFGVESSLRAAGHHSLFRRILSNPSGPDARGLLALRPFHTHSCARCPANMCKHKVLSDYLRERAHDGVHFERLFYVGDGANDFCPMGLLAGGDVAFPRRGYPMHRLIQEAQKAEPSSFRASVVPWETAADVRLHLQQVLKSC
TPT1 inhibitor = Candida albicans TPT1 enzyme inhibitors, primary screen, biochemical, fluorescence polarization | 300,000 tested, 0.81% active | tRNA 2'-phosphotransferase TPT1 (Candida albicans SC5314) | AID 1962, 2009 | recombinant caTPT1, FP RNA substrate dephosphorylation | inhibition, % at 5 µM;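 active = inhibition above the mean of all tested compounds plus 3 SD, set per screening campaign, cut at about 24% in these data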
A number is an active result; - = inactive; ? = inconclusive; . = no result shown.

SMILES | Platelet DG rel | SKKanGAS inh | WT yeast gro inh | Rtt109 Vps75 | PHOSPHO1 inh | TPT1 inhibitor
CCN(CC)c1ccc(NC(=O)/C=C\c2ccccc2Cl)cc1 | - | - | - | - | 69 | -
Cc1ccc(NC(=O)Cn2c(=O)c3cccn3c3ccccc32)cc1 | - | - | . | - | - | -
CCOc1ccccc1NC(=S)NCCc1ccccc1 | - | - | 74.2 | . | - | -
Cc1nc(N)sc1-c1csc(Nc2ccccn2)n1 | - | - | - | - | 70 | .
Cc1cc(C(=O)N2CC=C(c3ccccc3)CC2)c2ccccc2n1 | - | - | . | - | . | -
O=C(NCc1ccncc1)C(=O)Nc1nc(C23CC4CC(CC(C4)C2)C3)cs1 | - | - | - | - | - | -
CCOC(=O)c1c(O)cc(C)cc1Nc1ccccc1 | - | 51 | . | - | - | -
Cc1nn(S(=O)(=O)c2ccc(C(C)C)cc2)c(C)c1S(=O)(=O)N1CCOCC1 | - | - | . | 54 | - | -
CC(=O)Nc1ccc(S(=O)(=O)NCCC(=O)OCC(=O)NCc2ccccc2)cc1 | . | . | . | - | . | .
O=C(NC1CCCCC1)N1CCSC1=Nc1ccccc1 | - | - | 59.9 | - | - | -
COc1ccc(Cn2c(O)c(C=Nc3ccc(O)cc3)c3ccccc3c2=O)cc1 | - | - | 64 | - | - | -
COc1ccccc1C(=O)CSc1nccn1C | - | - | . | 53.8 | - | -
COc1ccc(C(CCNC(C)c2ccccc2)c2ccc(F)cc2)cc1 (centres undefined) | - | - | 59 | - | - | -
O=C1Cc2cc(S(=O)(=O)Nc3ccc(N4CCOCC4)cc3)ccc2N1 | . | . | . | - | . | .
CCCCCCCCOC(=O)CCn1[nH]c(=O)c2ccccc2c1=O | - | - | 79.6 | - | - | -
O=C(Nc1ccc(Nc2ccccc2)cc1)c1cccc(F)c1 | - | - | . | - | - | -
c1ccc2sc(SCSc3nc4ccccc4s3)nc2c1 | - | 54 | . | - | - | -
O=C(NC1CCCC1)C(c1cccnc1)N(C(=O)c1ccco1)c1ccc(F)cc1 (centres undefined) | - | - | . | - | - | -
Cc1ccc(NC(=O)CCC(=O)N/N=C/c2cc([N+](=O)[O-])ccc2O)cc1 | - | - | - | - | - | -
N#Cc1c(SCc2ccc(Cl)cc2)sc(C(=O)c2ccccc2)c1N | - | - | - | - | 89 | -
Cc1cccc(/C=N/NC(=O)c2ccc3c(c2)OCCO3)c1O | - | 90.8 | . | - | - | -
NS(=O)(=O)c1ccc(NC(=O)COC(=O)CN2C(=O)C3CC=CCC3C2=O)cc1 (centres undefined) | . | . | . | - | . | .
COc1ccc(C(=S)NCS(=O)(=O)c2ccc(C)cc2)cc1 | - | - | - | - | - | -
S=C(NCc1ccc(Cl)cc1)NCc1ccccn1 | - | - | - | - | - | -
O=C(C1CCCN(S(=O)(=O)c2cc(Cl)ccc2Cl)C1)N1CCCC1 (centres undefined) | - | - | . | - | - | -
SMILES | Platelet DG rel | SKKanGAS inh | WT yeast gro inh | Rtt109 Vps75 | PHOSPHO1 inh | TPT1 inhibitor
O=C(Nc1nnc(-c2ccco2)s1)C1CCCCC1 | - | - | - | - | 75 | -
CC1CCCCC1NC(=O)CCCn1c(=S)[nH]c2ccccc2c1=O (centres undefined) | - | - | - | - | - | -
CSc1nc(Sc2ccccc2Cl)c2ccccc2n1 | - | 59 | 68 | - | - | -
CCOC(=O)CCC(NC(=O)c1ccc(NCN2C(=O)c3ccccc3C2=O)cc1)C(=O)OCC (centres undefined) | - | - | - | - | - | -
COc1cccc(-n2nc(C#N)c(Cl)cc2=O)c1 | - | - | 77 | - | - | .
COc1cccc(C(=O)OCC(=O)Nc2nnc(-c3ccccc3)o2)c1 | - | 68 | . | - | . | -
CCCc1nc(SCC(=O)N2CCC(Cc3ccccc3)CC2)c2c(=O)n(C)c(=O)n(C)c2n1 | - | - | 81 | - | - | -
O=C(Nc1ccc(NC(=O)C2CCCCC2)nc1)c1ccccn1 | - | - | - | - | 62.9 | -
O=C(Cc1cccc(NC(=O)C2CCCN(C(=O)C3CCC3)C2)c1)Nc1cccc(C(=O)N2CCOCC2)c1 (centres undefined) | . | . | . | - | . | .
O=C1C2=C(NC(=S)NC2c2ccc(Cl)cc2)NC(c2ccc(Cl)cc2)N1c1ccc(Cl)cc1 (centres undefined) | - | 105.1 | - | - | - | -
N#C/C(=C\c1ccncc1)c1nc2c(s1)CCCC2 | - | - | - | 57 | - | -
Cc1ccc(C)c(Nc2ncccc2C(=O)NCc2cccs2)c1 | - | - | 63.6 | - | - | -
O=C1c2ccccc2C(=O)N1CCSc1ncn[nH]1 | - | - | - | - | - | -
Nc1nonc1C(=O)NCCNC(=O)c1cccc(Cl)c1 | - | - | . | ? | - | -
Cn1c(=O)c(C(=O)NNC(=O)c2ccccc2Cl)c(O)c2ccccc21 | - | 51 | . | - | - | -
COc1cc(NC(=O)CCN2CC(C)OC(C)C2)cc(OC)c1 (centres undefined) | - | - | . | - | - | -
NC(=O)c1cc(S(=O)(=O)Nc2ccc(OC(F)(F)F)cc2)cs1 | - | - | . | - | - | -
COc1cc2oc3cc(C#Cc4ccc(N)cc4)ccc3c(=O)c2cc1OC | - | 58 | . | - | . | -
CCOc1ccc(-c2n[nH]c(=S)n2Cc2ccccc2)cc1 | - | - | . | - | - | -
O=C(O)CSc1nnc(NC(=O)c2ccc3c(c2)OCO3)s1 | - | - | - | - | - | -
O=C(COC(=O)CC1Sc2ccccc2NC1=O)NCc1ccccc1 (centres undefined) | - | - | . | - | . | -
O=c1c2ccccc2c(C=Nc2ccc(O)cc2)c(O)n1Cc1ccccc1 | - | 67 | . | - | - | -
CC(C)(C)C(=O)Nc1nnc(-c2ccncc2)o1 | - | - | - | - | - | -
O=C(NC(NC(=S)Nc1ccccc1Cl)C(Cl)(Cl)Cl)c1cccc(Cl)c1 (centres undefined) | - | 97 | - | - | - | -
COc1cccc(CNC(=O)CCS(=O)(=O)c2ccc3c(c2)CC(C)N3C(=O)C2CC2)c1 (centres undefined) | - | - | . | - | - | -
SMILES | Platelet DG rel | SKKanGAS inh | WT yeast gro inh | Rtt109 Vps75 | PHOSPHO1 inh | TPT1 inhibitor
CC(=O)N(CCC(Cc1ccccc1)c1ccc2c(c1)OCO2)Cc1ccc(Cl)cc1 (centres undefined) | - | 64.0 | - | - | - | -
CC(=O)Oc1ccc(N(C(C)=O)S(=O)(=O)c2cccs2)cc1 | - | - | 66.2 | - | - | -
CCc1ccc(OCC(=O)NNC(=S)NC(=O)C2CCCCC2)c(Br)c1 | - | 90 | . | - | - | -
CC1CCc2sc3nc(NCc4ccco4)n4ncnc4c3c2C1 (centres undefined) | - | - | 82 | - | - | -
S=c1[nH]nc(COc2ccc(Cl)cc2)n1Cc1ccccc1 | - | - | - | - | - | -
C=CCOc1ccc(C2=NOC(C(=O)Nc3ccc4c(c3)OCCO4)C2)cc1 (centres undefined) | - | - | . | . | - | -
Brc1cc(-c2ccccc2)nc(-c2ccccc2)n1 | - | 51 | . | . | . | -
CCCC(=O)Nc1ccc(C(=O)Nc2cc(C(F)(F)F)ccc2Cl)cc1 | - | - | - | - | - | -
Oc1ccc(/C=N/Nc2ccc3ccccc3c2)c(O)c1 | - | 52 | - | - | - | -
Oc1ccc(-n2cccc2/C=N/n2cnnc2)cc1 | - | - | - | - | - | -
CCOC(=O)c1c(C)[nH]c(C2=NNC(=Nc3ccc(OCC)cc3)SC2)c1C | . | . | - | - | - | -
